High-throughput results as filed in PubChem BioAssay.
Six1-Eya2 inh: qHTS Assay for Inhibitors of the Six1/Eya2 Interaction. hit rate 0.56% among 360,000. Homeobox protein SIX1 (Homo sapiens) + Protein phosphatase EYA2 (Homo sapiens), …. activity change, % (concentration not given with the values). AlphaScreen GST-Six1/His-Eya2 binding, biochemical; hits give low values
Target sequence (O00167 whole entry, looked up): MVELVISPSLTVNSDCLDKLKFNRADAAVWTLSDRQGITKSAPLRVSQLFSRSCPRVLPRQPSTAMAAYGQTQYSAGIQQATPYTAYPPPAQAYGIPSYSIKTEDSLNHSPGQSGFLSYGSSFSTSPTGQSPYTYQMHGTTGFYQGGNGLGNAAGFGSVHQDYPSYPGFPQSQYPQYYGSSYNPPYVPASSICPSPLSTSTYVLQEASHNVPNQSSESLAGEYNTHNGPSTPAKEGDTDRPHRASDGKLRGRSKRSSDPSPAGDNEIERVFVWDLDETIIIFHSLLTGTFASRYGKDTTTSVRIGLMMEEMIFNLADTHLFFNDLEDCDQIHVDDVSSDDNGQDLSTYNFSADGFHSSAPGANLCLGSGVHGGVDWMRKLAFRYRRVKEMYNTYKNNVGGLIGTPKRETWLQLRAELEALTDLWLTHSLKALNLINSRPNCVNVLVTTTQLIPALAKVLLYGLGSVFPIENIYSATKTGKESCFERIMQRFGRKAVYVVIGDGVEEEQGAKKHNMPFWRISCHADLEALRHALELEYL
Target sequence (Q15475 whole entry, looked up): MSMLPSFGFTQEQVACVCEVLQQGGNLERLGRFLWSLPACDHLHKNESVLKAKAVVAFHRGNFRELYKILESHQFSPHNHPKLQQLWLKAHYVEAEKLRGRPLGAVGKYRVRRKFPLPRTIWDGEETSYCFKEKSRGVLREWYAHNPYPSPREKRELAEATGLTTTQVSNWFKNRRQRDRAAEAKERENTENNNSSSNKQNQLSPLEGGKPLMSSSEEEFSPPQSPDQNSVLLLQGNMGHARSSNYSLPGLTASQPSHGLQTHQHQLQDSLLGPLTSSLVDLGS
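Compounds are tested against tagged Six1 and Eya2 proteins bridged by glutathione donor and nickel acceptor beads; after a one-hour incubation at 37 °C without light, AlphaScreen emission is recorded.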
KCNH2 3.1 block: qHTS for Inhibitors of KCHN2 3.1: Mutant qHTS | Potassium voltage-gated channel subfamily H member 2, brain isoform KCNH2 3.1 (human) | U2OS KCNH2 3.1, thallium flux FluxOr; hits give low values | activity change, % (tested at about 1.8 µM) | hit rate 0.95% among 340,000 | AID 720553, 2013;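 active = maximum activity change below -70%; inconclusive = maximum activity change from -70% to -50%; inactive = maximum activity change above -50%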;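 note: thallium influx rate constant from kinetic fluorescence after stimulation buffer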
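Kinetic fluorescence (2 min after stimulation buffer) measures Tl+ influx through KCNH2 3.1 expressed by viral transduction in U2OS cells; the rate constant is normalized against DMSO controls serving as positive and negative references.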
JMJD2E inh: qHTS Assay for Inhibitors of Human Jumonji Domain Containing 2E (JMJD2E); JMJD2E catalytic domain, FDH-coupled NADH fluorescence (FDH is formaldehyde dehydrogenase); AID 2147, 2009; Lysine-specific demethylase 4E (Homo sapiens), B2RXH2; Potency, µM (series often up to 57.1 µM), usual class: inhibitors; hit rate 1.6% among 230,000; active = well fitted inhibition curve with a large enough effect, not every such curve was filed as active; inconclusive = small, poorly fitted or top-dose-only effect, or another doubt; inactive = no such curve, though single readings can be large or run the other way; note: nearly all actives have a fitted effect of over 50% in size
CtBP-E1A inh: qHTS Assay for Inhibitors of the CtBP/E1A Interaction; CtBP / adenovirus E1A interaction (AlphaScreen); AlphaScreen GST-E1A/His-CtBP binding, 1536-well; hits give low values; activity change, % (concentration not given with the values); hit rate 0.49% among 340,000; AID 651724, 2012
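Homogeneous bead-based format: GST-tagged E1A captured on glutathione donor beads, His-tagged CtBP on nickel acceptor beads; compounds precede bead addition by 2 h at 37 °C.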
hERG WT inh: qHTS for Inhibitors of KCHN2 3.1: Wildtype qHTS; U2OS, BacMam KCNH2, thallium flux FluxOr; hits give low values; Voltage-gated inwardly rectifying potassium channel KCNH2 (Homo sapiens), Q12809; AID 720551, 2013; hit rate 0.37% among 340,000; activity change, % at 1.84 µM;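 active = maximum activity change below -70%; inconclusive = maximum activity change between -70% and -50%; inactive = maximum activity change above -50%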
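U2OS cells transduced with wild-type KCNH2 virus are loaded with FluxOr dye for 45 min, and thallium flux is measured in kinetic reads before and after stimulation buffer. Rate constants are normalized to DMSO controls.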
Large screens that a line does not name were inactive. The list is not random: actives were taken first. Their share in the collection is about 2%. Cut-off read from the data, not from the text of the source, unless noted: active = activity change below about -65%; inconclusive = mostly about -30% to -63%; inactive = weaker than that.

O=C(COC(=O)CCC(=O)c1ccc(F)cc1)Nc1ccc2[nH]c(=O)[nH]c2c1	none (no result: JMJD2E inh)
O=C(O)c1ccc(COc2ccc3ccccc3c2/C=C2/NC(=O)N(Cc3ccc(F)cc3)C2=O)cc1	JMJD2E inh inconclusive
O=C(CCNS(=O)(=O)c1cccc2nonc12)N1CCN(c2cccc(Cl)c2)CC1	none
Cc1csc(N/N=C/c2ccccc2F)n1	none (no result: JMJD2E inh)
CN(C)S(=O)(=O)c1cccc(-n2sc3ccccc3c2=O)c1	JMJD2E inh 3.55µM
Oc1ccccc1/C=N/NC(=S)NC1CC2C=CC1C2 (stereo unspecified)	Six1-Eya2 inh -82.2, JMJD2E inh 25.1µM, CtBP-E1A inh -85.8
COc1cccc(-c2csc(N3CCN(C(=S)Nc4ccc(Cl)cc4)CC3)n2)c1	none
COc1ccc(C)cc1S(=O)(=O)NCCC1=CCCCC1	hERG WT inh -257
Cc1cc(NC(=O)CSc2nnc(CNC(=O)c3c(F)cccc3F)o2)no1	Six1-Eya2 inh inconclusive, CtBP-E1A inh -80 (no result: JMJD2E inh)
NNC(=O)CN1C(CN2CCOCC2)=Nc2ccc(Br)cc2C1c1ccccc1 (stereo unspecified)	KCNH2 3.1 block -73.2
O=C(CSc1oc(-c2cccs2)nc1S(=O)(=O)c1ccc(F)cc1)NCC1CCCO1 (stereo unspecified)	none
CCCCCCCN1C(Nc2ccccc2)=NC[C@@H]1Cc1ccccc1	KCNH2 3.1 block -109 (no result: JMJD2E inh)
Cc1c(NC(=S)N/N=C\c2ccccc2O)c(=O)n(-c2ccccc2)n1C	Six1-Eya2 inh -90, JMJD2E inh inconclusive
CCN(CC)c1ccc(S(=O)(=O)N2CCOCC2)cc1NC(=O)CN1CCN(Cc2ccccc2)CC1	JMJD2E inh 28.2µM
Cc1ccc(C)c(OCCCCN2CCNCC2)c1C	KCNH2 3.1 block -88 (no result: JMJD2E inh, CtBP-E1A inh)
COCCCN=C1NN=C(c2cc(C)n(-c3ccccc3)c2C)CS1	none
O=C(OCC(=O)N1CCOCC1)c1ccc(Br)cc1	hERG WT inh -130 (no result: JMJD2E inh)
Cc1ccc(NC(=S)NCCN(C2CCCCC2)C2CCCC2)cc1	KCNH2 3.1 block -72.9 (no result: CtBP-E1A inh)
CC12CN3CC(C)(CN(C1)C3c1ccccc1F)C2 (stereo unspecified)	KCNH2 3.1 block -99
CCOc1ccc(/C=N/Nc2cc(N3CCOCC3)ncn2)c(O)c1	Six1-Eya2 inh -71, CtBP-E1A inh inconclusive (no result: JMJD2E inh)
O=C1CC(=O)N(c2ccccc2)c2ccccc21	none
CCOc1ccc(-n2c(C)nc3cc(C(=O)NCCN4CCOCC4)ccc32)cc1	none
O=C(Cc1cccs1)N/N=C\c1ccc([N+](=O)[O-])s1	none (no result: CtBP-E1A inh)
Cc1ccccc1CC1CCN(CCCNC(=O)Nc2ccccc2)CC1	KCNH2 3.1 block -80 (no result: JMJD2E inh, CtBP-E1A inh)
Cc1ccc(N=Cc2cc(Cl)cc(Cl)c2O)nc1	JMJD2E inh inconclusive, hERG WT inh -333
Cc1cc(Nc2ccccc2C(=O)O)n(-c2ccc([N+](=O)[O-])cc2)n1	Six1-Eya2 inh -81.4 (no result: CtBP-E1A inh)
O=C(Nc1ccc(F)cc1)Nc1ccc(N2CCCC2)c(S(=O)(=O)Nc2ccccc2Cl)c1	KCNH2 3.1 block -114, JMJD2E inh 22µM
CCOC(=O)/C(=C\c1ccc(OC(F)F)cc1)C1=Nn2c(nnc2-c2ccc(Cl)cc2)SC1	KCNH2 3.1 block -70, hERG WT inh -78
C=C1C(=O)O[C@@H]2[C@H]3O[C@]3(C)CC/C=C(\C)CC[C@@H]12	none (no result: JMJD2E inh)
Cc1ccc2nc(NC(=O)c3cccc(-c4cc5ccccc5oc4=O)c3)sc2c1	none
Cc1cc(/C=C(/C#N)c2nc3ccccc3[nH]2)c(C)n1-c1cc(C(=O)O)cc(C(=O)O)c1	Six1-Eya2 inh -69, JMJD2E inh 22µM, CtBP-E1A inh -66
